Records with an inconclusive call do not appear. The source made the active and inactive calls. The call rests on the fitted dose curve; in most records, active means well fitted activation curve with a large enough effect; inconclusive means small, poorly fitted or top-dose-only effect; inactive means no such curve, though single readings can be large or run the other way.
experiment: qHTS assay for re-activators of p53 using a Luc reporter: Hit Validation; settings: p53-responsive luciferase reporter cells, luminescence, H1299 line expressing heat-sensitive Ala138Val p53; series mostly up to 46.1 µM; activation: at the top concentration; further: nearly all actives have a fitted effect of over 75% in size; on activation: 0% is about no effect
Outline: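 Hit confirmation with a 1:5 dilution series, at 37 deg C for 24 hrs, in H1299 cells co-expressing temperature-sensitive p53-A138V and p53-responsive luciferase. Nocodazole served as control; luminescence read after 10 min with detection reagent.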
Potency means the concentration at half of the fitted maximal effect.

Potency, active:
CCOc1ccc(NC(=O)/C=C/c2ccccc2)c([N+](=O)[O-])c1 5.17 µM, COc1ccccc1NC(CC(=O)c1ccccc1)C(=O)OCC(=O)c1ccc(C)cc1 (configuration not stated) 0.206 µM, O=C(CNS(=O)(=O)c1cccc(Cl)c1)Nc1ccc(-c2nc3ccccc3s2)cc1 16.4 µM, O=C(Oc1ccc2ccccc2c1Cl)N1CCCCCC1 5.8 µM, O=C(COC(=O)C12CC3CC(CC(O)(C3)C1)C2)Nc1ccc(Br)cc1F 14.6 µM, Cc1ccc(NC(=S)NC(=O)C2CCCC2)c(Br)c1 3.66 µM, Clc1ccc(-c2nnc(SCc3ccon3)o2)c(Cl)c1 0.366 µM, O=C(/C=C/c1cnc2ccccc2n1)NC12CC3CC(CC(C3)C1)C2 9.2 µM, CCN(CC)C(=O)CSC(=Nc1ccccc1F)NC#N 14.6 µM, CCOc1ccc(-c2nnc(SCC(=O)N3CCNC3=O)o2)cc1 2.06 µM, O=C(CCS(=O)(=O)c1ccccc1)Nc1ccc(-c2nc3ccccc3s2)cc1 0.651 µM, N#CC1(c2ccc(NC(=O)c3ccccc3F)cc2)CCCC1 1.64 µM, O=C(NCCN1CCOCC1)c1cc(-c2cccs2)on1 23.1 µM, Cc1nc(SCC(=O)Nc2nccs2)c(C#N)c(C)c1C 0.651 µM, c1ccc(-c2cn3c(n2)-c2ccccc2C3)cc1 0.206 µM, Cc1cc(C(=O)N2CCN(c3ccccc3Cl)CC2)c(C)o1 29.1 µM

activation, inactive:
CN1CCN(C(=O)c2cc3ccccc3cc2O)CC1 17.7%, CC(C)(C)c1ccc(S(=O)(=O)N2CCSC2)cc1 -4.43% [at 9.22 µM], CN(Cc1ccccc1)C(=O)CNC(=O)Cn1cnc2ccccc2c1=O -2.08%, COc1ccc(N(C(=O)Nc2ccc(Cl)cc2)C2=NCCC2)cc1 30.2%, CN(NC1CC(=O)N(c2ccccc2)C1=O)c1ccccc1 (configuration not stated) 13.5%, CC1CCN(C2=C(NS(=O)(=O)c3ccc(Br)cc3)C(=O)c3ccccc3C2=O)CC1 35.9%, Cc1ccc2cc(C#N)c(NCc3ccco3)nc2c1 -78.1%, COc1ccc(CCNC(=O)/C=C/c2ccc(S(=O)(=O)N3CCOCC3)cc2)cc1 0.521%, O=C(NNC(=O)c1cc(-c2ccccc2)nn1-c1ccccc1)c1ccccc1 1.05% [at 9.22 µM], CC(C)c1ccc(C(O)c2nc3ccccc3n2C)cc1 (configuration not stated) 19.8%, Cc1ccc2nc(C(F)(F)F)c(C#N)c(N)c2c1 -34.9%, N#Cc1nc(COc2ccccc2)oc1N1CCOCC1 -9.38%, Cc1ccc(C(=O)c2cc([N+](=O)[O-])ccc2N2CCCCC2)cc1C -17.7%, C/C(=N/NC(=S)Nc1ccccc1)c1ccc2c(c1)OCO2 -85.9%, Cc1ccc2nc(N3C(=O)C(O)=C(C(=O)c4ccc(C)o4)C3c3ccco3)sc2c1 (configuration not stated) -2.6%, O=C(CCCN1C(=O)/C(=C/c2ccco2)SC1=S)Nc1ccccc1 36.5%, Cc1cccc(C)c1NC(=O)CC(NCc1ccco1)C(=O)O (configuration not stated) -13.7% [at 9.22 µM], CC(=O)N1CCC(C(=O)Nc2ccc(S(=O)(=O)NCCc3ccccc3)cc2)CC1 7.29%, Cc1cs/c(=N\N=C\c2ccc(O)cc2)n1Cc1ccco1 23.4%, CC1C(=O)CCN(C(C)(C)C)C1C (configuration not stated) 5.21%, O=C(CN1C(=O)NC2(CCCc3ccccc32)C1=O)c1ccc(F)cc1 (configuration not stated) -10.9%

From PubChem BioAssay AID624305 (National Center for Advancing Translational Sciences (NCATS), 2012)
